# Assay outcomes as filed in PubChem.
# An excerpt weighted towards active compounds, which were near 7.5% of everything screened.
# ELG1 genotoxic – inducers of genotoxicity in HEK293T ELG1-luciferase cells; HEK293T ELG1-luciferase reporter, luminescence, 16 h; Potency, µM (titrated, usually from 46 µM), without a hit: at the top dose activity change, positive = activation, hits mostly activators; 330,000 tested, 1.3% active; AID 504466; note: % of control where 0% means no effect; nearly all actives have a fitted effect of over 60% in size
#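 Cells (2,000/well) expressing the ELG1-luciferase fusion are dosed by pin tool and kept 16 hr at 37 °C, 5% CO2. Signal comes from ONE-Glo luciferase reagent after 30 min at room temperature.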
# Luc counter – counter-screen: inhibitors of Kinase-Glo firefly luciferase. Q27757. Kinase-Glo luciferase, ATP luminescence, 8 min. Potency, µM (top dose mostly 38.3 µM), inactives show at the top dose activity change, negative = inhibition, most hits filed as inhibitors. 200,000 tested, 0.28% active; note: % is set by controls: 0 for no effect and ±100 for the full control effect; nearly all actives have a fitted effect of over 60% in size
#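 Luminescence was the read-out, taken after 8-minute incubation at ambient temperature. Luciferase turned over luciferin with 10 uM ATP in imidazole pH 7.2 buffer containing KCl, MgCl2, Tween 20 and BSA.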
# SMN2 splice up – SMN2 splice variant enhancement. HEK293 SMN2-luciferase splicing reporter, luminescence, 30-36 h. Potency, µM (top dose mostly 46.1 µM), without a hit: at the top dose activity change, positive = activation, hits mostly activators. 210,000 tested, 2.8% active; note: % of control where 0% means no effect; nearly all actives have a fitted effect of over 55% in size
#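 HEK293 cells carry an SMN2 […]–luciferase reporter in which exon 7 inclusion puts luciferase in frame. Cells were plated 10-12 h before compound addition, then incubated 30-36 h at 37C. ONE-Glo luminescence was read; sodium butyrate at 4.5 mM final served as control.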
# FLuc modulator – inhibits or activates purified firefly luciferase, miR-21 counter-screen; P08659; purified FLuc, Km substrates, luminescence inhibition; AID 588342; 360,000 tested, 6.9% active; Potency, µM (series often up to 57.5 µM), inactives show at the highest dose activity change, negative = inhibition, hits mostly inhibitors;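 note: plate controls were vehicle for no effect and reference inhibitor for full effect; nearly all actives have a fitted effect of over 55% in size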
# Target sequence (P08659 whole entry, looked up): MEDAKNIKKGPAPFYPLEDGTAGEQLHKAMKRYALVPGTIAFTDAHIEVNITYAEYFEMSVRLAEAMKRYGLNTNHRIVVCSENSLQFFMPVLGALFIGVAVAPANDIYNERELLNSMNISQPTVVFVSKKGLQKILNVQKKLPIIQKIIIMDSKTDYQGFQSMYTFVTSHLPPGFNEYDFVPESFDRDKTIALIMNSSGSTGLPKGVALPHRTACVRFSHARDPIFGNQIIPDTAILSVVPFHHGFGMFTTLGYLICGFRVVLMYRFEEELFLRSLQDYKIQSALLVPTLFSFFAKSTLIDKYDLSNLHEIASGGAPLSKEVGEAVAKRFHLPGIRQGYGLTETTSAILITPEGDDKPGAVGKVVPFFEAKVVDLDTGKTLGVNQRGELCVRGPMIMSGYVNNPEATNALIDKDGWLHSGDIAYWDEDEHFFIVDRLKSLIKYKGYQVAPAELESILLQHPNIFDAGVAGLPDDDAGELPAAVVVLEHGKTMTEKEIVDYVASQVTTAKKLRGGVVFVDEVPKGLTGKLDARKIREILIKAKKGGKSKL
#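 Biochemical qHTS of compounds, final roughly 60 µM downward over six points, against 10 nM purified firefly luciferase using Km concentrations of substrates (10 uM D-luciferin, 10 uM ATP) in Tris acetate pH 7.5 buffer; luminescence output.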
# NPC1 promoter act – NPC1 promoter activation; Potency, µM (series often up to 9.22 µM), without a hit: at the top dose activation, usual class: activators; Huh7 NPC1 promoter luciferase reporter, 24 h; AID 485313; 320,000 tested, 2.4% active; note: % of control where 0% means no effect; nearly all actives have a fitted effect of over 60% in size
#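 Stable NPC1-promoter luciferase Huh7 line; cpd (DMSO) 24 h, 37 °C, 5% CO2; Amplite luciferase reagent 10 min RT; luminescence readout. qHTS format.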
# Rab9 promoter act – activators of Rab9 promoter | Huh7 Rab9 promoter-luciferase reporter, luminescence, 24 h | Potency, µM (titrated, usually from 9.22 µM), for the others: at the highest dose activation, negative = inhibition, usual class: activators | 320,000 tested, 2.8% active | AID 485297; note: % of control where 0% means no effect; nearly all actives have a fitted effect of over 60% in size
#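 Rab9 promoter-driven luciferase in stably transfected Huh7 cells; 1500 cells/well rested 2 h, exposed to compound in DMSO for 24 h at 37 °C, 5% CO2. Luminescence read 10 min after adding luciferase reagent at ambient temperature.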
# Numbers without * were called inactive; ? = inconclusive; / = no result given; [ ] = another dose, or the depositor's remark. Calls come from the whole dose curve; as a rule, active = well fitted curve in the direction sought with a large enough effect; inconclusive = small, poorly fitted or top-dose-only effect, or another doubt; inactive = no such curve, though single readings can be large; an effect the other way counts as inactive or inconclusive. Potency is the fitted concentration of half-maximal effect.
SMILES,ELG1 genotoxic,Luc counter,SMN2 splice up,FLuc modulator,NPC1 promoter act,Rab9 promoter act
O=S(=O)(Nc1ccc(N2CCOCC2)cc1)c1cc(Cl)ccc1Cl,6%,/,/,-1%,-2%,-6%
CCOC(=O)/C(C#N)=C\c1c(OCC)n(CC)c2ccccc12,-5%,4%,-15%,3%,1%,1%
O=C(CCCOc1ccccc1)N1CCc2ccccc2C1,21µM*,0%,13µM*,24µM*,29%,23%
O=C(N/N=C\c1cccc(Cl)c1)c1ccc(Cn2cc(Br)c([N+](=O)[O-])n2)o1,-1%,-4%,-35%,5.4µM*,1%,-2%
C[C@@]12C[C@H](O)C3[C@H](CCC4=CC(=O)CC[C@]43C)[C@H]1CC[C@@H]2c1csc(N)n1 (stereo partly specified),/,1%[7.66 µM],-3%[9.22 µM],/,/,/
CCCn1c(/N=C/c2ccc3c(c2)OCO3)nc2ccccc21,-2%,-3%,-32%,4.8µM*,11%,1%
COc1ccc(OC)c(NC(=O)Nc2nnc(N3CCCCC3C)s2)c1 (stereo unspecified),7%,/,/,19µM*,11%,7%
CCOC(=O)/C(C#N)=C/c1ccc(OC)c(OC)c1,-1%,4%,/,2%[2.3 µM],-4%,-1%
CSc1ccccc1NC(=O)c1noc2c1CCC2,15µM*,1%,-5%,?,5%,24%
O=C(CSc1nnnn1-c1ccc(Cl)cc1)NC(=O)Nc1ccc2c(c1)OCCO2,17%,-3%,?,?,?,?
Cc1ccnc(NC(=O)c2ccc(Cl)c(NC(=O)c3ccccc3C)c2)c1,-7%,/,/,-16%,1%,6%
COc1ccc2c(CNC3CCC(C)CC3)c(C(=O)O)n(Cc3ccc(F)cc3)c2c1 (stereo unspecified),/,/,/,-2%,/,/
CS/C(N)=N/N=C/c1ccc2c(c1)OCO2,?,/,/,8.5µM*,?,2.8µM*
O=C(O)/C=C/c1cn(-c2ccccc2)nc1-c1ccccc1,-1%,/,/,13µM*,-1%,9%
CC1=C(C(=O)Nc2ccc(CC(=O)NCc3ccccc3C)cc2)SCCO1,?,/,/,2.4µM*,17%,?
O=C(COC(=O)C1CC1)c1c[nH]c2ccccc12,?,-7%,?,12µM*,?,?
O=C(Nc1cccc(NC(=O)c2cccc([N+](=O)[O-])c2)n1)c1cccc([N+](=O)[O-])c1,?,/,/,-13%,-2%,0%
COc1ccc(NC(=O)CC2C(=O)N(c3ccc(C)cc3)C(=O)N2Cc2cccnc2)cc1 (stereo unspecified),/,/,/,3%,/,/
COc1ccc(OC)c(-c2nc3c(C#N)c[nH]n3c2NC2CCCCC2)c1,/,/,/,-13%,/,/
C=CCn1c2ccccc2n2nc(C)c(=O)nc12,1%,2%,6%,0%,-6%,1%
CC(=O)c1cccc(NC(=O)CCCSc2ccccc2)c1,0%,/,/,?,0%,-3%
CC(C)(C)c1ccc(Oc2ccc(NC(=O)c3ccccc3C(=O)O)cn2)cc1,-6%,/,/,19µM*,-1%,-1%
C=CCn1c(SCc2csc(-c3ccc(C)cc3)n2)nnc1-c1ccccc1OC,-5%,/,/,21µM*,-1%,2%
CCOc1ccc(OCC)c(NC(=O)CCc2c(C)nc3c(c2C)c(=O)n(C)c(=O)n3C)c1,/,/,0%,0%,/,/
O=C(CSc1nnc(NC(=O)c2c(F)cccc2F)s1)Nc1ccc(F)cc1,19%,-1%,/,-4%,?,2.2µM*
SMILES,ELG1 genotoxic,Luc counter,SMN2 splice up,FLuc modulator,NPC1 promoter act,Rab9 promoter act
Cc1ccc(CNC(=O)CN2C(=O)CCn3nc(-c4ccccc4)cc32)cc1,/,/,/,-17%,/,/
COc1ccc(CCNC(=O)c2cc(-c3ccc(C)c(C)c3)nc3ccccc23)cc1OC,/,/,/,2.7µM*,/,/
Cc1cccc(N2C(=O)CSC23C(=O)N(Cc2cccc(C(F)(F)F)c2)c2ccccc23)c1 (stereo unspecified),/,/,/,-2%,/,/
Cc1cc(Cl)ccc1OCc1cn2cccnc2n1,?,-4%,13µM*,12µM*,3.5µM*,3.2µM*
c1ccc(-c2csc(NC3=NCCCCC3)n2)cc1,?,-1%,11µM*,19µM*,18%,?
N#Cc1ccc(-c2cccnc2)nc1SCC(=O)c1ccccc1,15%,/,/,?,?,3.2µM*
CC(NC(=O)CCc1nnc(-c2ccc(-c3ccccc3)cc2)o1)c1nc2ccccc2[nH]1 (stereo unspecified),-8%,-6%,/,11µM*,27%,10%
CCCCN1CCc2c([nH]c3ccccc23)C1=O,?,-2%,?,-3%[2.3 µM],?,2.5µM*
CCCC(=O)Oc1c(Sc2ccc(Cl)cc2)c(C)nn1-c1ccccc1,/,/,-4%,11µM*,/,/
Nc1c(-c2cccs2)cnn1-c1nc(-c2ccc(Cl)cc2Cl)cs1,5%,-6%,3%,?,-2%,0%
CC1=C(C(=O)Nc2ccccc2C)C(c2ccc[nH]2)n2ncnc2N1 (stereo unspecified),/,/,/,-11%,/,/
COc1ccc2nc(SCc3ccccc3C)nc(C)c2c1,?,1%,22µM*,?,?,?
Cc1cc(C)c(C(=O)CSc2nnc(C)s2)c(C)c1,-5%,1%,-14%,-1%,-4%,0%[1.84 µM]
O=S(=O)(Nc1cccnc1)c1ccc(Cl)cc1,0%,-3%,-14%,-1%,-2%,-4%
Cc1ccc(NC(=O)CN(C)S(=O)(=O)c2cccs2)c(Br)c1,11%,/,/,24µM*,3%,14%
O=C1CC(/C=C/c2ccncc2)=Nc2ccccc2N1,-11%,-20%,-44%,-19%,1%,-5%
O=C(Cn1nnc(-c2ccccc2)n1)NCC(=O)Nc1ccc(F)c(F)c1F,0%,/,/,/,/,/
CCc1nn(Cc2c(C)cc(C)cc2C)c(=O)c2cc3cc(C)ccc3n12,/,/,3%,1%,/,/
N/C(=N\OC(=O)/C=C/c1ccc(Br)cc1)c1ccccn1,?,-6%,18µM*,9.5µM*,1.8µM*,2.2µM*
Cc1ccccc1Nc1nnc(-c2ccc(C)c(S(=O)(=O)N3CCCCC3)c2)c2ccccc12,/,/,2%,-6%,/,/
O=C(O)c1cc(-c2ccc3c(c2)OCO3)nc2ccc(Cl)cc12,29%,/,/,2.4µM*,0%,29%
Cc1cc(C(=O)N/N=C/c2c(C)[nH]n(-c3ccccc3)c2=O)n[nH]1,2%,/,/,5.4µM*,0%,-2%
Fc1ccc(CSc2nnc(-c3cccs3)o2)cc1,?,4%,?,?,-2%,?
COC(=O)Cc1ccc2sc(-c3ccccc3)nc2c1,2.6µM*,13µM*,1.6µM*,0.67µM*,1.6µM*,2.5µM*
